Where “and” joins values, the source holds several entries; their conditions need not be identical. Equal entries are not always repeated. Inconclusive results are not listed. Some compounds were tested as several samples or in several runs, with calls that do not always agree. Calls of active or inactive are those of the source. Unless noted, calls follow the shape of the dose curve; as a rule, active = well fitted curve in the direction sought with a large enough effect in the repeat runs; inconclusive = weak or mixed curves; inactive = no such curve, though single readings can be large; an effect the other way counts as inactive or inconclusive.
Tests used:
[1] = qHTS assay to identify small molecule antagonists of the thyroid receptor (TR) signaling pathway - cell viability counter screen (AID 743064); also: nearly all actives have a fitted effect of over 50% in size; also: potency is read from the fitted curve at half-maximal effect
Outline: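 GH3.TRE-Luc rat pituitary cells dosed after 4 hr plating, co-stimulated with T3 at 1 nM final, incubated 23.5 h at 37 C. Viability measured in the same wells by CellTiter-Fluor fluorescence after 30 min further at 37 C.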

[2] = qHTS assay to identify small molecule antagonists of the thyroid receptor (TR) signaling pathway (AID 743065); also: nearly all actives have a fitted effect of over 55% in size; also: potency is read from the fitted curve at half-maximal effect
Outline: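 GH3.TRE-Luc rat pituitary cells carrying two TR response elements driving luciferase were plated for 4 h, given compound plus 1 nM T3 (final), and incubated 23.5 h at 37 C. ONE-Glo luminescence measured reporter inhibition; CellTiter-Fluor fluorescence tracked cytotoxicity.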

[3] = tested on: thyroid hormone receptor (rat, GH3 cells); assay: qHTS assay to identify small molecule agonists of the thyroid receptor (TR) signaling pathway (AID 743066; calls by dose curve)
[4] = qHTS assay to identify small molecule antagonists of the estrogen receptor alpha (ER-alpha) signaling pathway - cell viability counter screen (AID 743074; calls by dose curve; also: nearly all actives have a fitted effect of over 45% in size)
[5] = qHTS assay to identify small molecule antagonists of the estrogen receptor alpha (ER-alpha) signaling pathway using the BG1 cell line - cell viability counter screen (AID 743081);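 also: compound given together with 17beta-estradiol as the ER stimulus; nearly all actives have a fitted effect of over 45% in size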
[6] = qHTS assay to identify small molecule antagonists of the peroxisome proliferator-activated receptor gamma (PPARg) signaling pathway - cell viability counter screen (AID 743194); conditions: Potency: co-treated with 50 nM rosiglitazone unless noted; also: nearly all actives have a fitted effect of over 55% in size
Outline: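 PPARg-UAS-bla HEK293H cells were plated, rested 5 h at 37 C, then treated with compounds plus rosiglitazone (50 nM final) for 17 h at 37 C; viability was then read by CellTiter-Glo luminescence after 30 min at room temperature.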

[7] = qHTS assay for small molecule agonists of the antioxidant response element (ARE) signaling pathway (AID 743202; active = well fitted activation curve with a large enough effect in the signal ratio in the repeat runs, not every such curve was filed as active; the % refers to the signal ratio)
Outline: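 Steps: seed ARE-bla HepG2 cells (2,000/well); incubate 5 h at 37 C; add compounds by pin tool; incubate 16 h at 37 C; add FRET substrate; read fluorescence after 2 h at RT.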

[8] = qHTS assay for small molecule agonists of the antioxidant response element (ARE) signaling pathway - cell viability counter screen (AID 743203; calls by dose curve; also: nearly all actives have a fitted effect of over 55% in size; also: potency is read from the fitted curve at half-maximal effect)
Outline: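 Viability counter screen: CellTiter-Glo luminescence, read after 30 min at room temperature, in ARE-bla HepG2 wells. Compound exposure lasted 16 h at 37C/5% CO2, following a 5 h pre-incubation of the cells after plating.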

[9] = qHTS assay for small molecule activators of the heat shock response signaling pathway - cell viability counter screen (AID 743209); also: nearly all actives have a fitted effect of over 50% in size; also: potency is read from the fitted curve at half-maximal effect
Outline: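 Cytotoxicity counter screen run in the same wells as the heat-shock bla reporter assay: HeLa HSE-bla cells, 5 h compound exposure at 37 C, viability read by CellTiter-Glo luminescence.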

[10] = qHTS assay for small molecule activators of the heat shock response signaling pathway (AID 743210; active = well fitted activation curve with a large enough effect in the signal ratio in the repeat runs, with a control signal flat, not every such curve was filed as active; the % refers to the signal ratio;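 also: HeLa cells with beta-lactamase reporter driven by heat shock elements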)
Outline: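 Activation of heat shock element-controlled beta-lactamase expression is measured in HeLa cells by LiveBLAzer FRET fluorescence, with compound exposure lasting 5 h at 37 C and substrate loading 2.5 h at room temperature.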

Aromatase (Homo sapiens) = Aromatase (Homo sapiens) (UniProt P11511); assay: qHTS assay to identify aromatase inhibitors (AID 743083); also: nearly all actives have a fitted effect of over 55% in size; also: potency is read from the fitted curve at half-maximal effect
[11] = qHTS assay to identify aromatase inhibitors - cell viability counter screen (AID 743084); also: potency is read from the fitted curve at half-maximal effect
[12] = target: Aryl hydrocarbon receptor (Homo sapiens) (UniProt P35869); assay: qHTS assay to identify small molecule that activate the aryl hydrocarbon receptor (AhR) signaling pathway (AID 743085);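 also: HG2L7.5c1 human HepG2 liver cells with stably integrated DRE-driven firefly reporter; nearly all actives have a fitted effect of over 15% in size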
Outline: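 HepG2 cells stably carrying a 20-DRE firefly luciferase reporter (HG2L7.5c1) treated with compound for 24 hr at 37C. Luciferase read by ONE-Glo luminescence, with CellTiter-Fluor viability read first.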

[13] = target: Peroxisome proliferator-activated receptor gamma (Homo sapiens) (UniProt P37231); assay: qHTS assay to identify small molecule agonists of the peroxisome proliferator-activated receptor gamma (PPARg) signaling pathway (AID 743094; active = well fitted activation curve with a large enough effect in the signal ratio in the repeat runs, not every such curve was filed as active; the % refers to the signal ratio)
Outline: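 Agonist activity was taken from a beta-lactamase reporter (FRET substrate, 1 h at room temperature) in HEK293H cells carrying a PPARg UAS-bla construct. Compounds in DMSO were incubated 17 h at 37C after a 5 h cell pre-incubation.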

[14] = target: Peroxisome proliferator-activated receptor gamma (Homo sapiens) (UniProt P37231); assay: qHTS assay to identify small molecule antagonists of the peroxisome proliferator-activated receptor gamma (PPARg) signaling pathway (AID 743191; calls by dose curve; also: nearly all actives have a fitted effect of over 30% in size; also: potency is read from the fitted curve at half-maximal effect)
Outline: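 GeneBLAzer PPARg UAS-bla HEK293H cells carrying a UAS-driven beta-lactamase reporter were plated at 3000 cells/well, preincubated 5 h at 37C, then given compound for 17 h at 37C; LiveBLAzer B/G FRET substrate was read after 1 h at room temperature.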

[15] = qHTS assay to identify small molecule that activate the aryl hydrocarbon receptor (AhR) signaling pathway - cell viability counter screen (AID 743086); also: nearly all actives have a fitted effect of over 45% in size; also: potency is read from the fitted curve at half-maximal effect;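 as to viability change, negative = cytotoxic: HepG2 liver cells carrying the AhR DRE luciferase reporter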
Outline: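 HepG2-AhR-luc (HG2L7.5c1) cells, 4000/well, were preincubated 5 h at 37C, exposed to compound in qHTS format for 24 hr at 37C, then given CellTiter-Fluor for 30 min; viability was read as fluorescence in the reporter wells.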

[16] = target: Estrogen receptor (Homo sapiens) (UniProt P03372); assay: qHTS assay to identify small molecule antagonists of the estrogen receptor alpha (ER-alpha) signaling pathway (AID 743069; active = well fitted curve in the direction sought with a large enough effect in the signal ratio in the repeat runs, not every such curve was filed as active; the % refers to the signal ratio)
Outline: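 Screening used a UAS-driven beta-lactamase reporter integrated into HEK293 cells expressing ER-alpha, stimulated with 17beta-estradiol alongside test compounds over 18 hr at 37C; signal came from LiveBLAzer B/G FRET fluorescence.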

[17] = target: Estrogen receptor (Homo sapiens) (UniProt P03372); assay: qHTS assay to identify small molecule agonists of the estrogen receptor alpha (ER-alpha) signaling pathway (AID 743075; calls by dose curve)
[18] = target: Estrogen receptor (Homo sapiens) (UniProt P03372); assay: qHTS assay to identify small molecule agonists of the estrogen receptor alpha (ER-alpha) signaling pathway using the BG1 cell line (AID 743079); conditions: BG1Luc4E2 cells, ERE-luciferase agonist, 22 h; activation: at 70.3 µM (top of the series); also: nearly all actives have a fitted effect of over 20% in size
[19] = qHTS assay to identify small molecule antagonists of the estrogen receptor alpha (ER-alpha) signaling pathway using the BG1 cell line (AID 743080; calls by dose curve;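 also: BG1 cells stimulated with 17beta-estradiol alongside compound; nearly all actives have a fitted effect of over 25% in size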)
Outline: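 Readout is ONE-Glo luminescence, taken 30 min at room temperature after reagent addition, preceded by a CellTiter-Fluor viability read; BG1-Luc-4E2 cells had received compound and 17beta-estradiol for 21.5 h at 37 C.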
% is scaled to controls: 0 for no effect and ±100 for the full control effect.

Sequence of Aromatase (Homo sapiens) (P11511 whole entry, looked up): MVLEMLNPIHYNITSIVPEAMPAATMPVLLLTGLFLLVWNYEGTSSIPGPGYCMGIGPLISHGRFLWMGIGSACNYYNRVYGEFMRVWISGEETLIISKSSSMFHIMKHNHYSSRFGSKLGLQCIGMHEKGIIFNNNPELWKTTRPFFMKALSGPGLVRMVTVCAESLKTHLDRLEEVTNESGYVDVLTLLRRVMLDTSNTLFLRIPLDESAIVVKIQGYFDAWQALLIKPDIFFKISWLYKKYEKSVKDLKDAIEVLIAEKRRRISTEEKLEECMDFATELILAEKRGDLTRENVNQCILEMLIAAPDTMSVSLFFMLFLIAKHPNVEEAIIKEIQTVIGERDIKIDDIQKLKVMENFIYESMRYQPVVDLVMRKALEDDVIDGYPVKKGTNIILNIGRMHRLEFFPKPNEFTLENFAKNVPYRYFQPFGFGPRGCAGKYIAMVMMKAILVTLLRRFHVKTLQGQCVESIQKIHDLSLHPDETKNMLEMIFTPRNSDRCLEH
Sequence of Estrogen receptor (Homo sapiens) (P03372 whole entry, looked up): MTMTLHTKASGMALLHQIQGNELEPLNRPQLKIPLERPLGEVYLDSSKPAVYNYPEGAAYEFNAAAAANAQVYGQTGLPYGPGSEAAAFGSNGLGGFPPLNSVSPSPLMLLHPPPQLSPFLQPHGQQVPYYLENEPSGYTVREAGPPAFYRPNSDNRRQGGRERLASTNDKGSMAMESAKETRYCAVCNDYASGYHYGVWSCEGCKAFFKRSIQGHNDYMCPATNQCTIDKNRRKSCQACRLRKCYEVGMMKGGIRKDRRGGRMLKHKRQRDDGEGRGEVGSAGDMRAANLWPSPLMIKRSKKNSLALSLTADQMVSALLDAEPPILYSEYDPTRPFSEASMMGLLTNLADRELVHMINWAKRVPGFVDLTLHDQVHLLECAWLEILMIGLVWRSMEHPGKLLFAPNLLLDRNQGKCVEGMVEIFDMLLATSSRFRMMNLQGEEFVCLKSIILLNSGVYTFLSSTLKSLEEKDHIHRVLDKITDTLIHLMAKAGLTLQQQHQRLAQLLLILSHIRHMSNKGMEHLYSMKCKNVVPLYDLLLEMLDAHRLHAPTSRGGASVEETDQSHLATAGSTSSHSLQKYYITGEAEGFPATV
Sequence of Aryl hydrocarbon receptor (Homo sapiens) (P35869 whole entry, looked up): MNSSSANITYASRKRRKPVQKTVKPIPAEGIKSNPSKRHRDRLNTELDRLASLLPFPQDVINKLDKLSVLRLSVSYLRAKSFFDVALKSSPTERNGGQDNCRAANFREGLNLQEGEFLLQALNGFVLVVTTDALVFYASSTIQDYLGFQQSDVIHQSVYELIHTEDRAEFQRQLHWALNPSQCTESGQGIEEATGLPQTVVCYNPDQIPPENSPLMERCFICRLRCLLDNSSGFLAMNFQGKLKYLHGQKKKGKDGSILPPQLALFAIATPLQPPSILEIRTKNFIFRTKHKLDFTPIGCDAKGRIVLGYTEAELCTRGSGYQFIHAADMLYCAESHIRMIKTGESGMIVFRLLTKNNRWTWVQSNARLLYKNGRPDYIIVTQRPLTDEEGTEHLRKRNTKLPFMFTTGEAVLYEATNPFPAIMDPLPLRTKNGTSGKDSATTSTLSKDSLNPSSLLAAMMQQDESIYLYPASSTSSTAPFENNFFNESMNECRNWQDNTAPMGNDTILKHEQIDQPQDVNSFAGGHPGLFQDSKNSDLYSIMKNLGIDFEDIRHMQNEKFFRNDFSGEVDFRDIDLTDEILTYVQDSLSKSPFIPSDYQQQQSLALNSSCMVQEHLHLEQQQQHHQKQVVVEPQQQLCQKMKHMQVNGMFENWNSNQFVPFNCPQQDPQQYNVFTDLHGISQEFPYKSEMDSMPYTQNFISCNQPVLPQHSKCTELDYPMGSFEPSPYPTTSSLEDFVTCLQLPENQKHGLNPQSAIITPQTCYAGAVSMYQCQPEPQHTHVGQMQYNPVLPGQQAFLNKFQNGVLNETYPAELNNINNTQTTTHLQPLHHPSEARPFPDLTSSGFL
Sequence of Peroxisome proliferator-activated receptor gamma (Homo sapiens) (P37231 whole entry, looked up): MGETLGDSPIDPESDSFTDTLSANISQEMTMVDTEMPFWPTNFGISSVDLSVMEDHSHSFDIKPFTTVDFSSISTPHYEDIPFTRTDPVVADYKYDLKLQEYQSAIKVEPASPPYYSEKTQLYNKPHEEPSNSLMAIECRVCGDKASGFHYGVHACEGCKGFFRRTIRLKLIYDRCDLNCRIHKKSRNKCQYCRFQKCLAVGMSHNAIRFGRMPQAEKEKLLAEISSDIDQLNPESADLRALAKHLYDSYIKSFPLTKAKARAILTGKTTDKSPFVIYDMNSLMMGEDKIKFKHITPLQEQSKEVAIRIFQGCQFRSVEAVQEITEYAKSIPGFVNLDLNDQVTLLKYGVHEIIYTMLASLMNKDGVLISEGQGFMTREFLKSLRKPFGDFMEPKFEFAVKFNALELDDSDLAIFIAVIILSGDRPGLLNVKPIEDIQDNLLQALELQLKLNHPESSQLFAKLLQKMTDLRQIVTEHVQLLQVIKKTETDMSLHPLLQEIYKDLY

Clc1c(Cl)c(Cl)c(Cl)c(Cl)c1Cl
inactive: activity change, negative = cytotoxic [1] -0.947% [at 8.44 µM] | activity, negative = inhibition [2] 0.884% [at 8.44 µM] | activation [3] -1.24% [at 8.08 µM] | activity, negative = cytotoxicity [4] 18.2% [at 6.72 µM] | activity change, negative = cytotoxicity [5] 5.59% [at 8.47 µM] | activity change, negative = cytotoxicity [6] -5.6% [at 5.95 µM, co-treated with 50 nM rosiglitazone] | activation [7] -2.23% [at 8.36 µM] | viability change, negative = cytotoxic [8] 3.6% [at 8.36 µM] | activity change, negative = cytotoxicity [9] -0.0057% [at 5.95 µM] | activation [10] -2.21% [at 5.95 µM]

COc1ccc2c(c1OC)C(=O)O[C@@H]2[C@H]1c2cc3c(cc2CCN1C)OCO3
active: Potency [1] 6.79 µM | Potency [11] 2.15 µM
inactive: Potency [2] | Potency [3] | Potency [4] | Potency (Aromatase (Homo sapiens)) | Potency [12] | Potency [13] | Potency [14] | Potency [7] | Potency [8] | Potency [9] | Potency [10]

O=[N+]([O-])C(Br)Br
inactive: Potency [1] | Potency [2] | Potency [3] | Potency [4] | Potency [5] | Potency [12] | Potency [15] | Potency [13] | Potency [9] | Potency [10]
active: Potency [8] 61.3 µM

O=S1(=O)OCC2C(CO1)C1(Cl)C(Cl)=C(Cl)C2(Cl)C1(Cl)Cl (centres undefined)
active: Potency [1] 54.5 µM | Potency [2] 48.6 µM | Potency (Aromatase (Homo sapiens)) 54.5 µM | Potency [11] 61.1 µM
inactive: Potency [16] | Potency [17] | Potency [18] | Potency [5] | Potency [12] | Potency [13] | Potency [14] | Potency [6] | Potency [8]

CCCCCON=O
inactive: Potency [1] | Potency [2] | Potency [3] | Potency [5] | Potency (Aromatase (Homo sapiens)) | Potency [11] | Potency [12] | Potency [15] | Potency [14] | Potency [6] | Potency [7] | Potency [8] | Potency [9] | Potency [10]

C#CC1(O)CCCCC1
inactive: Potency [1] | Potency [2] | Potency [3] | Potency [4] | Potency [5] | Potency (Aromatase (Homo sapiens)) | Potency [11] | Potency [12] | Potency [13] | Potency [14] | Potency [6] | Potency [7] | Potency [8] | Potency [9] | Potency [10]

COCCC#N
inactive: Potency [1] | Potency [2] | Potency [3] | Potency [4] | Potency [5] | Potency (Aromatase (Homo sapiens)) | Potency [11] | Potency [15] | Potency [13] | Potency [6] | Potency [7] | Potency [8] | Potency [9] | Potency [10]

O=C1C[C@@H]2OCC=C3CN4CC[C@]56c7ccccc7N1[C@H]5[C@H]2[C@H]3C[C@H]46
inactive: Potency [1] | Potency [2] | Potency [3] | Potency [4] | Potency [5] | Potency (Aromatase (Homo sapiens)) | Potency [11] | Potency [15] | Potency [6] | Potency [7] | Potency [8] | Potency [9] | Potency [10]

CCCC[N+]1(C)CCCC1 (tested in a mixture with another compound)
inactive: Potency [1] | Potency [2] | Potency [3] | Potency [4] | Potency [5] | Potency (Aromatase (Homo sapiens)) | Potency [11] | Potency [15] | Potency [8] | Potency [9] | Potency [10]

O=C(NC(=O)c1ccccc1Cl)Nc1ccc(OC(F)(F)F)cc1
inactive: Potency [1] | Potency [2] | Potency [3] | Potency [4] | Potency [5] | Potency (Aromatase (Homo sapiens)) | Potency [11] | Potency [15] | Potency [14] | Potency [6] | Potency [8] | Potency [9] | Potency [10]

[Cl-].[Cl-].[Sn+2]
inactive: Potency [1] | Potency [2] | Potency [3] | Potency [4] | Potency (Aromatase (Homo sapiens)) | Potency [11] | Potency [12] | Potency [15] | Potency [6] | Potency [8] | Potency [9] | Potency [10]

ClC1=C(Cl)[C@]2(Cl)[C@H]3[C@H]([C@@H]4C=C[C@H]3C4)[C@@]1(Cl)C2(Cl)Cl
inactive: Potency [16] | Potency [4] | Potency [17] | Potency [18] | Potency [19] | Potency [5] | Potency (Aromatase (Homo sapiens)) | Potency [11] | Potency [12] | Potency [15] | Potency [13] | Potency [7] | Potency [10]
inactive and 54.5 µM (active): Potency [8]
active: Potency [1] 68.5 µM and 61.1 µM | Potency [2] 54.5 µM
inactive and 24.5 µM (active): Potency [9]

CC1CCCC1
active: Potency [14] 21.5 µM | Potency [9] 12.1 µM
inactive: Potency [1] | Potency [2] | Potency [3] | Potency [4] | Potency [5] | Potency (Aromatase (Homo sapiens)) | Potency [11] | Potency [15] | Potency [13] | Potency [6] | Potency [8]

O=c1c2ccccc2c(=O)c2c1cc(Cl)c1[nH]c3c([nH]c12)c(Cl)cc1c(=O)c2ccccc2c(=O)c13
inactive: Potency [1] | Potency [3] | Potency [16] | Potency [4] | Potency [17] | Potency [18] | Potency [19] | Potency [5] | Potency (Aromatase (Homo sapiens)) | Potency [11] | Potency [15] | Potency [14] | Potency [7] | Potency [8] | Potency [9] | Potency [10]

CCC(OC(C)=O)C(CC(C)NC)(c1ccccc1)c1ccccc1 (centres undefined)
inactive: Potency [17] | Potency [12] | Potency [9]
active: Potency [1] 19.5 µM | Potency [2] 19.5 µM | Potency [15] 69.2 µM | Potency [8] 77.6 µM

CCn1cc[n+](C)c1 (tested in a mixture with another compound)
inactive: Potency [1] | Potency [3] | Potency [4] | Potency [5] | Potency [7] | Potency [8] | Potency [9]

— PubChem BioAssay (Tox21)
